Screening results: PubChem BioAssay, several laboratories
CYP2C19 inhib: inhibitors of human CYP2C19; 96,000 compounds, 21% hits; AID 778; inhibition, % at 5 µM; CYP2C19 Supersomes, luciferin-H EGE luminescence, 30 min;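 active means CYP2C19 inhibition above a set limit at 5 µM in the primary screen, cut at about 50% in these data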
CYP2C9 act: increases human cytochrome P450 2C9 activity | P11712 | recombinant CYP2C9, luciferin-H conversion, luminescence; hits give high values; factor 1 = untreated enzyme, 0 = blocked | activation factor at 5 µM | 96,000 compounds, 1.4% hits | AID 1024;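 active means activation factor of 2 or more for CYP2C9 at a 5 µM dose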
Target sequence (P11712 whole entry, looked up): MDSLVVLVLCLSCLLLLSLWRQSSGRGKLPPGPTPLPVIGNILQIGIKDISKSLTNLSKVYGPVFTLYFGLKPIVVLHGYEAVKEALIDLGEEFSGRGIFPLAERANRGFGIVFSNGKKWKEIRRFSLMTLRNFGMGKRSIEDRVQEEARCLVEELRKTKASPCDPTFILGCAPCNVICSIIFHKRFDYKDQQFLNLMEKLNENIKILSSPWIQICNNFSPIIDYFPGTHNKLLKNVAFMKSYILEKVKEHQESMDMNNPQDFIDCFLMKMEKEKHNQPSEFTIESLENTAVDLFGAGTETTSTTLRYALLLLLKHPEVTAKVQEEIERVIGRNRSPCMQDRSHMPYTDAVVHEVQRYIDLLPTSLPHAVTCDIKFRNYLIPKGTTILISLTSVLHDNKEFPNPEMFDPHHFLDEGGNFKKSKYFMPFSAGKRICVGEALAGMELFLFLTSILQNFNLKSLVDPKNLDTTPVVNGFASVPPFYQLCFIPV
CYP2C9 inh: blocks human cytochrome P450 2C9. 96,000 compounds, 20% hits. CYP2C9 Supersomes, luciferin-H conversion, luminescence. inhibition, % at 5 µM. P11712;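 active means blocking of liver enzyme CYP2C9 beyond about 50% at 5 µM, limit read from the data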
PTK2B oligo ant: antagonists of human Pyk2 oligomerization; Q14289; Q293 cells, Pyk2 FERM NanoBiT luminescence; hits give low values; z-score (the deposit names both 25 µM and 10 µM); 99,000 compounds, 0.83% hits; AID 1347419;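 active means Z-score of -3 or lower, scaled per plate to the spread of control and sample wells; inactive means z-score above -3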;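 further: negative z-score means lost luminescence so less FERM oligomerization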
Cav32 inh: inhibitors of human Cav3.2 T-type calcium channel; O95180; Cav3.2-expressing cells, Fluo-4 calcium fluorescence FDSS; hits give low values; B-score at 10 µM; AID 449739; 100,000 compounds, 4% hits;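 active means single-dose well whose peak fluorescence ratio is a statistical outlier from its plate by either plate-standardised score or position-corrected B-score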
CYP2C19 activ: activators of human cytochrome P450 2C19. activation factor at 5 µM. P33261. AID 1025. 96,000 tested, under 10 active. recombinant CYP2C19, luciferin-H EGE luminescence; hits give high values; 0 = fully inhibited enzyme, 1 = untreated enzyme;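 active means activation factor of at least 2 at 5 µM in the primary screen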
Each line names hits and unclear results; the compound was inactive in the other large screens. Rows were chosen to be rich in hits. Some 27% of all compounds tested hit in one or more screens of this group.

COc1ccc(-n2c(Cc3cccn3C)nnc2SCC(=O)Nc2ccccc2F)cc1	Cav32 inh -4.45 (no result: PTK2B oligo ant)
CCCN(CCC)C(=O)Cn1c2ccccc2c2nc(=O)cc(C)n21	none (no result: PTK2B oligo ant, Cav32 inh)
CC(=O)Nc1ccc(OCC(O)CN2CCN(c3ccc(C)c(Cl)c3)CC2)cc1 (centres undefined)	CYP2C19 inhib 67.8, CYP2C9 inh 72.6
Cc1cc2occ(CC(=O)Nc3nnc(C4CC4)s3)c2cc1C	none
CCOC(=O)C(CSCC(=O)c1ccc(Cl)cc1)NC(=O)OC(C)(C)C (centres undefined)	CYP2C19 inhib 59.6 (no result: Cav32 inh)
Cc1[nH]nc(SCC(=O)N2CCCCC2)c1[N+](=O)[O-]	CYP2C19 inhib 65
Cc1ccc(C(=O)OCc2nnc(-c3ccccc3)o2)o1	CYP2C19 inhib 80
CC1=C(C)CC(C(=O)Nc2cccc(Cl)c2)C(C(=O)O)C1 (centres undefined)	CYP2C9 inh 50
COC(=O)CSc1nnc(-c2ccc(NS(=O)(=O)c3ccccc3)cc2)o1	CYP2C9 inh 94
CCOC(=O)Cn1c(=S)[nH]c2c(oc3ccc(Cl)cc32)c1=O	CYP2C9 inh 76
O=C(CCNS(=O)(=O)c1cccc2nonc12)NCCc1ccc(Cl)cc1	CYP2C19 inhib 74
CN(C)Cc1c(O)ccc2oc(Cc3ccccc3)cc12	CYP2C19 inhib 72.4
CC(=O)Nc1ccc(S(=O)(=O)NCCSc2ccccn2)cc1	none
O=S(=O)(c1cccc2nsnc12)N1CCc2ccccc21	none (no result: CYP2C19 inhib, CYP2C9 act, CYP2C9 inh, CYP2C19 activ)
CCOC(=O)Cc1nnc2c(Nc3ccc(Cl)cc3)nc3nonc3n12	none
O=C(CCNS(=O)(=O)c1cccs1)N1CCCCCC1	none (no result: Cav32 inh)
O=C(CSc1nnc(-c2ccco2)o1)N1CCOCC1	none
CC([NH2+][O-])C(C)(C)NO (centres undefined)	none
CC(C)Oc1ccc(CNC2CCOC(C)(C)C2)cc1 (centres undefined)	none
O=C1C2ON(c3ccccc3)C(c3cccnc3)C2C(=O)N1Cc1ccccc1 (centres undefined)	CYP2C19 inhib 100.4, CYP2C9 inh 88.0
O=C(NCc1ccco1)C(c1ccco1)N(C(=O)Cn1nnc2ccccc21)c1ccc2c(c1)CCC2 (centres undefined)	Cav32 inh -4.3 (no result: CYP2C19 inhib, CYP2C9 act, CYP2C9 inh, CYP2C19 activ)
C=CCSc1nc(NC)c2sccc2n1	CYP2C9 act 2.5 (no result: Cav32 inh)
Cc1ccc(OCC(=O)Nc2ccc([N+](=O)[O-])cn2)cc1C	none (no result: CYP2C19 inhib, CYP2C9 act, CYP2C9 inh, CYP2C19 activ)
CC(=O)C1=C(c2ccccc2)NC(=O)NC1c1ccccc1OCC#N (centres undefined)	none
COCCN1C(=O)N[C@@H](c2ccco2)C(C(C)=O)=C1C	none (no result: CYP2C19 inhib, CYP2C9 act, CYP2C9 inh, PTK2B oligo ant, CYP2C19 activ)
CC(Sc1nncn1C)C(=O)Nc1nnc(C(C)C)s1 (centres undefined)	none (no result: PTK2B oligo ant)
CCn1c(COc2ccc(Cl)c(C)c2)nnc1SCC(=O)N1CCCC1	none
CNC(=O)CSc1nnc(-c2ccco2)n1-c1ccc(C)cc1	none (no result: CYP2C19 inhib, CYP2C9 act, CYP2C9 inh, CYP2C19 activ)
O=C(O)CCC(=O)Nc1ccc2c(c1)oc1ccccc12	none
COCCCNc1nc(SCc2ccccc2)nc2sc3c(c12)CCC3	CYP2C9 inh 60.9
CC1NC(=O)N(C)C2NC(=O)N(C)C(c3ccccc3)C12 (centres undefined)	none
CCn1c(=O)n(CC)c2cc(S(=O)(=O)Nc3cc(C)cc(C)c3C#N)ccc21	CYP2C19 inhib 62.5, CYP2C9 inh 79.5
CC(=O)Nc1ccc(S(=O)(=O)N2CCN(Cc3ccncc3)CC2)cc1	CYP2C19 inhib 94.7, CYP2C9 inh 53.6
COCc1nnc(NC(=O)CSc2ccccc2)s1	CYP2C19 inhib 67
CC(C)(C)OC(=O)N[C@@H](Cc1c[nH]c2ccccc12)c1nnc(SCC(N)=O)o1	none
CC(=O)N1C(=O)C2(C(C#N)=C(N)Oc3n[nH]c(-c4ccccn4)c32)c2ccccc21 (centres undefined)	none (no result: Cav32 inh)
COC(=O)[C@@H](NC(=O)Nc1ccc(OC)cc1)C(C)C	none
O=C(NNS(=O)(=O)c1ccccc1)c1sccc1-n1cccc1	none
Cc1ccc(C)c(NC(=S)NCCc2ccc(S(N)(=O)=O)cc2)c1	none (no result: CYP2C19 inhib, CYP2C9 act, CYP2C9 inh, CYP2C19 activ)
CCn1c(CSc2nc3ccccc3[nH]2)n[nH]c1=S	CYP2C19 inhib 56
